Hits are enriched below; roughly 0.67% of the tested compounds scored in any of these assays.
Rin1 Abl inh = inhibitors of human Rin1-Abl protein interaction | TR-FRET Rin1/Abl binding, biochemical | inhibition, % at 7.35 µM | 360,000 tested, 0.4% active | AID 588664; in the data active = inhibition above about 5%, passing the limit was not always enough
NPR1 activator = GC-A (human) enzyme activation; AID 1671463; 370,000 tested, 0.14% active; P16066; HEK293 GC-A cells, cGMP TR-FRET, EC30 ANP; 0% at EC30 ANP, 100% saturating ANP; activation, % at 10 µM; in the data active = activation above about 40%
GC-B act = GC-B (human) receptor activation; P20594; HEK293-GC-B cells, CNP EC30, cGMP TR-FRET; 0% at EC30 CNP, 100% saturating CNP; activation, % at 10 µM; 370,000 tested, 0.11% active; AID 1920062;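 active = activation at 10 µM reaching about 35% in either raw or pattern-adjusted values, limit read from the data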
CaV13 FRET inh = Primary screen for inhibitors of IQ motif and Ca2+-dependent inactivation inhibitor domain binding in CACNA1D, Förster resonance energy transfer in living cells, … | HEK cells, CFP/YFP FRET ICDI-IQ, plate reader, 10 min; percent FRET-ratio fall versus neutral wells | inhibition, % at 12.3 µM | 340,000 tested, 0.098% active;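 active = mean replicate inhibition of at least 30% and at least 1% of replicates passing that level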
Rin1 Abl conf = Rin1-Abl interaction inhibition confirmation. 1,300 tested, 49% active. AID 602124. inhibition, % at 7.35 µM. shares compounds with Rin1 Abl inh. TR-FRET Rin1-Abl binding, purified proteins
GFP quencher = quenches GFP fluorescence, counter-screen for Rin1-Abl inhibitors; shares compounds with Rin1 Abl inh; inhibitors/quenchers counterscreen; inhibition, % at 6.75 µM; 1,300 tested, 8.5% active; AID 602125;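 also: ABL1-eGFP fusion protein alone without its partner RIN1-SBP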
GFP quench DR = quenches GFP in dose response, Rin1-Abl counter-screen; shares compounds with Rin1 Abl inh; GFP fluorescence interference/quenching counterscreen; IC50, µM; 230 tested, under 10 active; AID 602182; call rule not given here;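 also: ABL1-eGFP fusion protein alone without its RIN1 binding partner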
Large screens that a line does not name were inactive (follow-up assays come after a bar, where shown). Rule as the data show it, unless noted: active = inhibition above about 6.5%; inactive = the rest.

COC(=O)c1ccc2nc(-c3ccc(OC)c(OC)c3)c(Cc3cccc(F)c3)n2c1	none (no result: Rin1 Abl inh)
Cc1cccc(OCCn2c(=O)oc3ccc(C)cc32)c1	Rin1 Abl inh 5.8 | Rin1 Abl conf inactive | GFP quencher inactive
CCCCOC(=O)CCN1C(=O)/C(=C/c2ccccc2)SC1=S	none (no result: Rin1 Abl inh, CaV13 FRET inh)
CCOC(=O)CCCCC(=O)c1[nH]c(=O)[nH]c1CN1CCOCC1	Rin1 Abl inh 80 | Rin1 Abl conf 88 | GFP quencher inactive | GFP quench DR inactive
Clc1ccc([C@H]2OC[C@@]3(CNCc4ccccn4)CS[C@H](c4ccc(Cl)cc4)N23)cc1	none (no result: Rin1 Abl inh, CaV13 FRET inh)
Cc1cc(=O)[nH]c(SCC(=O)Nc2ccc(Cl)cc2)n1	none (no result: Rin1 Abl inh, CaV13 FRET inh)
CCCCOc1cccc(C(=O)N(Cc2ccco2)C2CCS(=O)(=O)C2)c1 (stereo not drawn)	none
O=C(NCCCc1ccccc1)[C@H](Cc1c[nH]c2ccccc12)NC1(C(=O)NCCc2c[nH]c3ccccc23)CCOCC1	none (no result: Rin1 Abl inh, CaV13 FRET inh)
Cc1cccc(N(Cc2ccccc2)C(=O)Cc2ccc(S(=O)(=O)N3CCOCC3)s2)c1	Rin1 Abl inh 14.4 | Rin1 Abl conf 25.8 | GFP quencher inactive | GFP quench DR inactive
CCCNC(=O)c1cc(C2CCCCN2C(=O)c2ccc3c(c2)CCO3)on1 (stereo not drawn)	Rin1 Abl inh 15.0 | Rin1 Abl conf inactive | GFP quencher inactive
NNC(=O)c1cc(O)c(O)c(O)c1	Rin1 Abl inh 33.6 | Rin1 Abl conf 51.3 | GFP quencher 7.1
CCCCNC(=O)C[C@@H]1C(=O)N2CCCC3=C2[C@@]1(C(=O)OCC)CCC3	none (no result: Rin1 Abl inh, CaV13 FRET inh)
CSc1ccc(NC(=O)N2CCC(C(=O)c3ccc(F)cc3)CC2)cc1	Rin1 Abl inh 7.4 | Rin1 Abl conf inactive | GFP quencher inactive
Cc1ccc2nc3sc(C(=O)N4CCN(C)CC4)cc3cc2c1	none (no result: Rin1 Abl inh, CaV13 FRET inh)
CCn1ccc(C(=O)N2CCN(c3ncccn3)CC2)n1	Rin1 Abl inh 7.3 | Rin1 Abl conf 6.3 | GFP quencher inactive
COCCn1c(C)cc(C(=O)CSc2nnc(-c3cccnc3)n2-c2ccccc2F)c1C	Rin1 Abl inh 10.2 | Rin1 Abl conf inactive | GFP quencher inactive
Cc1ccc(NC2=C(N3CCOCC3)C(=O)c3ccccc3C2=O)cc1	Rin1 Abl inh 11.9 (no result: CaV13 FRET inh) | Rin1 Abl conf inactive | GFP quencher inactive
COc1ccccc1CN1CCC(CNS(=O)(=O)c2cc(-c3cc(C)no3)ccc2OC)CC1	Rin1 Abl inh 12.0 | Rin1 Abl conf inactive | GFP quencher inactive
Cn1c(=O)c2c(nc(N3CCC(C(N)=O)CC3)n2CCSc2nc3ccccc3s2)n(C)c1=O	Rin1 Abl inh 9.7 | Rin1 Abl conf 7.0 | GFP quencher inactive
CC1=C(C(=O)N2CCOCC2)C(c2cc(C)ccc2C)NC(=S)N1 (stereo not drawn)	none
Cc1[nH]nc(-c2ccc(OCc3cnn(-c4ccccc4)c3)c(C)c2O)c1Oc1ccccc1	none (no result: CaV13 FRET inh)
C[C@H]1COc2cc(N3CCCC3)ccc2S(=O)(=O)N1C	none (no result: Rin1 Abl inh, CaV13 FRET inh)
COC(=O)c1ccc(CSc2nnc(CNC(=O)c3ccccc3F)o2)o1	Rin1 Abl inh 8.5 | Rin1 Abl conf 11 | GFP quencher inactive
CCOC(=O)c1c(C)[nH]c(C(=O)COC(=O)CCS(=O)(=O)c2ccc(C)cc2)c1C	none
Cc1ccc(S(=O)(=O)N2CCCC(C(=O)NCCN3CCC(Cc4ccccc4)CC3)C2)cc1 (stereo not drawn)	none (no result: Rin1 Abl inh, CaV13 FRET inh)
CC[C@]12c3[nH]c4ccc(Cl)cc4c3CCN1C(=O)[C@@H](CC(=O)NCCCN(C)C)C[C@@H]2C(=O)N1CCN(C(=O)c2ccco2)CC1	Rin1 Abl inh 22 | Rin1 Abl conf 22 | GFP quencher inactive | GFP quench DR inactive
CC(=O)C1=C(C)OC2(O)c3ccccc3C(=O)C12O (stereo not drawn)	Rin1 Abl inh 17.9 | Rin1 Abl conf 17.8 | GFP quencher inactive | GFP quench DR inactive
O=C(O)c1ccc2nc(-c3ccco3)c(-c3ccco3)nc2c1	Rin1 Abl inh 14.2 | Rin1 Abl conf inactive | GFP quencher inactive
CCc1csc(N2[C@H](CN(CCOC)S(=O)(=O)c3ccccc3[N+](=O)[O-])[C@H](c3ccccc3)[C@@H]2CO)n1	none (no result: Rin1 Abl inh, CaV13 FRET inh)
CC(=O)Nc1ccc(S(=O)(=O)N2CCN(c3cc(C)nc4ccccc34)CC2)cc1	none
COc1ccc2c3c(cccc13)C(=O)CC2	Rin1 Abl inh 11.6 | Rin1 Abl conf inactive | GFP quencher inactive
Cc1cc(C)c2c(c1)SC1=NC(c3ccccc3)(C(F)(F)F)NC(=O)N12 (stereo not drawn)	Rin1 Abl inh 7.0 | Rin1 Abl conf inactive | GFP quencher inactive
COc1cccc(N2CC(C(=O)Nc3ccc(C(=O)OC(C)C)cc3)CC2=O)c1 (stereo not drawn)	Rin1 Abl inh 17.5 | Rin1 Abl conf 13.8 | GFP quencher inactive
CN=c1scc(C)n1/N=C/c1ccc(O)c(O)c1O	Rin1 Abl inh 35.7 | Rin1 Abl conf 20.9 | GFP quencher 20.4
COc1ccccc1CC(NC(C)=O)C(=O)NC1CCN(S(=O)(=O)c2ccccc2)CC1 (stereo not drawn)	none
O=S(=O)(c1ccc(F)cc1)n1c(CN2CCOCC2)nc2ccccc21	none (no result: Rin1 Abl inh, CaV13 FRET inh)
CN1CCN(C(=O)c2cnn3c(C(F)(F)F)cc(-c4ccc5c(c4)OCO5)nc23)CC1	none
CCC(=O)N1CCC(C(=O)NC2CCCc3ccccc32)CC1 (stereo not drawn)	none (no result: Rin1 Abl inh, CaV13 FRET inh)
COc1c(Cl)cc(C(=O)NN)cc1Cl	none
COCCCNC(=O)C[C@H]1C[C@@]2(C(=O)OC)C(=C[C@H](C(C)(C)C)O[C@@H]2C)N(Cc2ccco2)C1=O	none (no result: Rin1 Abl inh, CaV13 FRET inh)
O=C(COc1ccc(Cl)cc1Cl)NCc1ccco1	none
COC(=O)c1ccc(CSc2nnc(CNC(=O)COc3ccc(Cl)cc3)o2)o1	Rin1 Abl inh 17 | Rin1 Abl conf 19 | GFP quencher inactive | GFP quench DR inactive
CCOC(=O)CCCCCC(=O)Nc1ccc2c(c1)C(=O)N([C@H](C)CO)C[C@H](C)[C@@H](CN(C)C(=O)Nc1ccc(OC)cc1)O2	Rin1 Abl inh 15.7 (no result: NPR1 activator, GC-B act, CaV13 FRET inh) | Rin1 Abl conf 12.8 | GFP quencher inactive
Cc1ccc2nc(-c3ccc(NC(=O)CSc4nnc(-c5ccccc5)n4Cc4ccco4)cc3)sc2c1	none (no result: Rin1 Abl inh, CaV13 FRET inh)
COC(=O)[C@]12C[C@H](CC(=O)NCCCCc3ccccc3)C(=O)N(Cc3cccc4ccccc34)C1=C[C@H](C(C)(C)C)O[C@@H]2C	none (no result: Rin1 Abl inh, CaV13 FRET inh)
CC(CCN1CCC(C(O)(c2ccccc2)c2ccccc2)CC1)Oc1cc(F)cc(C#N)c1 (stereo not drawn)	none (no result: Rin1 Abl inh, CaV13 FRET inh)
CCN(C(=O)CN1C(=O)COc2ccc(S(=O)(=O)N3CCOCC3)cc21)c1ccc(OC)cc1	Rin1 Abl inh 8.2 | Rin1 Abl conf 10.8 | GFP quencher inactive
